Most compounds without a hit are left out; they make up all but 2.6% or so of the library.
Mcl1 Noxa PPI – Mcl-1/Noxa interaction inhibition; TR-FRET Mcl-1/Noxa peptide binding, 2 h; inhibition, % at 21.7 µM; actives 1.5% (n = 220,000);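 active means compounds that cut the protein-peptide binding signal by more than 50% relative to plate controls in a single-dose test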;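 further: His-tagged Mcl-1 with rhodamine Noxa BH3 peptide and terbium anti-His antibody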
Target sequence (Q07820 whole entry, looked up): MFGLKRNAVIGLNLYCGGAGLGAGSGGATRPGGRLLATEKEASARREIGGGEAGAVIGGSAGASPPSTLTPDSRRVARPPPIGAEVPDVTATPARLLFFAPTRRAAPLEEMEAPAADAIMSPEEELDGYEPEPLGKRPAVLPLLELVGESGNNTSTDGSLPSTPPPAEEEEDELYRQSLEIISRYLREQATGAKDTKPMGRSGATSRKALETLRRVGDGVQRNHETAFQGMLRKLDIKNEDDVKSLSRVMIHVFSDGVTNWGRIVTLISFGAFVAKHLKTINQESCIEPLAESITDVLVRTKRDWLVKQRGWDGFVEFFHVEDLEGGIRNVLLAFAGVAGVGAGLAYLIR
MCL1 BIM primary – disrupts human MCL1 binding to BIM-BH3 peptide; Q07820; GST-MCL1 / FITC-Bim-BH3 fluorescence polarization; inhibition, % at 10.9 µM; actives 0.68% (n = 320,000); AID 2057;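 active means inhibition above the mean inhibition of all tested compounds plus 3 SD, set per campaign, cut at about 40% in these data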;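 further: higher means more loss of mP so more displacement of Bim peptide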
Mcl-1 Bim block – human Bim-Mcl-1 interaction inhibition; Q07820; Bead-based flow cytometry, Bim peptide-Mcl-1 binding; inhibition, % at 10 µM; actives 0.1% (n = 190,000); AID 1009; in the data active means inhibition above about 40%
eIF4E 4G PPI – inhibitors of eIF4E and eIF4G interaction in translation initiation; P63073+Q04637; TR-FRET eIF4E-eIF4GI(517-606) binding, 2 h; inhibition, % at 21.7 µM; actives 0.37% (n = 220,000);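 active means inhibition above about 30%, limit read from the data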
Mcl1 Bid PPI – Mcl-1/Bid interaction inhibition; actives 0.97% (n = 220,000); Q07820; TR-FRET Mcl-1/Bid-Dy647 peptide binding, 1536-well; inhibition, % at 21.7 µM; AID 1021;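 active means compounds that cut the binding signal by more than half at the single screening dose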;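 further: His-tagged Mcl-1 with europium anti-His antibody binding Bid BH3 peptide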
14-3-3 Bad PPI – disrupts binding of bovine 14-3-3 zeta to phospho-Bad peptide; P63103; inhibition, % at 21.7 µM; TR-FRET 14-3-3zeta/Dy647-pBad peptide displacement, 1 h; AID 781; actives 0.71% (n = 220,000);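 active means inhibition above about 70%, limit read from the data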
BCLXL inh confirm – counter-screen for MCL1 inhibitors: confirmation of human Bcl-xL inhibitors; actives 54% (n = 1,700); AID 2166; inhibition, % at 10.9 µM; shares compounds with MCL1 BIM primary; GST-Bcl-xL / FITC-Bim BH3 peptide FP binding;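 active means inhibition above a cutoff equal to the mean inhibition of all tested compounds plus 3 SD, cut at about 30% in these data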
Target sequence (Q07817 whole entry, looked up): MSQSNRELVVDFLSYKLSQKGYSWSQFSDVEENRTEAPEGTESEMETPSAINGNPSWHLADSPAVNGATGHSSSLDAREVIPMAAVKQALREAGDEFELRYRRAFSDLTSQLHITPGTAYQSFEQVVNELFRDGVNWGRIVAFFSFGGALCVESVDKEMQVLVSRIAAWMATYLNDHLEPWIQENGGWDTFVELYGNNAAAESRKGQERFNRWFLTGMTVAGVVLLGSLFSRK
MCL1 inh confirm – confirmation of human MCL1 and BIM-BH3 interaction inhibitors | shares compounds with MCL1 BIM primary | actives 61% (n = 1,700) | GST-MCL1 / FITC-Bim-BH3 fluorescence polarization | inhibition, % at 10.9 µM;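 active means inhibition above the average of all tested compounds plus 3 SD, cut at about 40% in these data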
A number is an active result; 0 = inactive; - = no result shown; + = active, no number; [ ] = another dose, or the depositor's remark.

SMILES	Mcl1 Noxa PPI	MCL1 BIM primary	Mcl-1 Bim block	eIF4E 4G PPI	Mcl1 Bid PPI	14-3-3 Bad PPI	BCLXL inh confirm	MCL1 inh confirm
CN1CCC2(CC1)C1CN(C)CC=C1C(C#N)=C(N)C2(C#N)C#N (configuration not stated)	0	140	0	0	0	0	117	146
COc1cccc(C(=O)N2CCC(N3CC(C)OC(C)C3)CC2)c1 (configuration not stated)	0	0	0	0	0	0	-	-
Cc1ccc(C)c(C(=O)CCC(=O)OCn2nnc3ccccc3c2=O)c1	-	85.3	-	-	-	-	0	0
CC(=O)c1cc2c(cc1NC(=O)CN1CCOCC1)OCO2	-	0	0	0	0	0	-	-
Cc1ccc(S(=O)(=O)NC(CC(C)C)C(=O)N2CCN(C/C=C/c3ccccc3)CC2)cc1 (configuration not stated)	-	0	-	-	-	-	-	-
O=C1CCCN1CCC1CCN(C2CC(=O)N(c3ccc(Cl)cc3)C2=O)CC1 (configuration not stated)	0	0	0	0	0	0	-	-
Cc1ccc(N=Cc2cccc(O)c2O)c(C)c1	0	60.2	0	-	0	-	0	0
COC(=O)c1cc(S(=O)(=O)Nc2ccc(C)cn2)c[nH]1	-	0	-	-	-	-	-	-
C=CCOc1cccc(C2C(C(=O)c3ccc(C)o3)=C(O)C(=O)N2c2nccs2)c1 (configuration not stated)	0	162.3	0	0	0	0	137.4	162.4
O=C(Oc1ccc(C(=S)N2CCOCC2)cc1Br)c1cc(Cl)ccc1Cl	0	0	0	0	0	0	-	-
Nc1cc2c3c(cccc3c1)C(=O)N(CCN1CCCC1)C2=O	0	145	-	0	0	0	99	132
O=C(O)c1cc(-c2ccco2)nn1-c1cccc(Cl)c1	69	82	0	0	0	0	0	0
COc1ccc(CNC(=O)CSc2ccc(Br)cc2)cc1OC	0	0	0	0	0	0	-	-
CCOC(=O)C/C(C)=N/NC(=O)CNc1cccc(Cl)c1C	0	42.8	0	0	0	0	0	0
CCOc1cc(C(c2c(O)nc(SC)[nH]c2=O)c2c(O)nc(SC)[nH]c2=O)ccc1O	-	97.3	-	-	-	-	64.5	75.6
O=C(NC1CC(=O)N(c2ccccc2)C1)C1CC1 (configuration not stated)	-	0	-	-	-	-	-	-
COc1ccc(OC)c(-c2csc(NC(=O)CSc3nnnn3C)n2)c1	-	0	-	-	-	-	-	-
Cc1ccccc1OC1=NS(=O)(=O)c2ccccc21	0	0	0	0	0	0	-	-
Cc1ccc(C)c(-n2c(-c3cccnc3)n[nH]c2=S)c1	0	0	0	0	0	0	-	-
O=C1CCNc2cc3ccccc3cc21	60	131	0	0	0	0	114	144
O=C(NCN1CCN(c2ccccc2)CC1)c1cnccn1	-	140	-	-	-	-	0	0
Nc1cc(OC(=O)c2ccc(F)cc2)nn1S(=O)(=O)c1ccccc1	-	0	-	-	-	-	-	-
CCN(CC)C(=O)CSc1ncnc2c(-c3cccs3)nsc12	0	64	0	0	0	0	0	0
COc1ccccc1NC(=O)Cn1c(O)c(N=NC(=O)c2ccccc2O)c2ccccc21	0	50	0	0	0	79	0	62
CC(/C=C1\SC(=S)N(CCC(=O)Nc2nc(C)cs2)C1=O)=C\c1ccccc1	0	0	-	0	0	0	-	-
SMILES	Mcl1 Noxa PPI	MCL1 BIM primary	Mcl-1 Bim block	eIF4E 4G PPI	Mcl1 Bid PPI	14-3-3 Bad PPI	BCLXL inh confirm	MCL1 inh confirm
N#Cc1c(SCC(=O)N2CCOCC2)nsc1SCC(=O)N1CCOCC1	0	76.1	0	0	0	0	0	0
Cc1ccc(OCC(=O)N/N=C/C=C/c2ccco2)cc1	0	40	0	0	0	0	55	71
CCC(C)Sc1ccc(-c2nc3ccc(C)cn3c2NC2CCCCC2)cc1 (configuration not stated)	-	48	-	-	-	-	0	0
CCC1Oc2ccc(C)cc2N(CC(=O)NCC2CCCO2)C1=O (configuration not stated)	-	0	-	-	-	-	-	-
O=C1/C(=C\c2cc([N+](=O)[O-])ccc2O)SC(=S)N1Cc1ccc(Cl)cc1	-	66	-	-	-	-	88	105
COc1ccc(S(=O)(=O)N2CCN(c3nn(C)c(=O)n(C)c3=O)CC2)cc1	-	0	-	-	-	-	-	-
O=C(OCc1cc(=O)n2c(n1)sc1ccccc12)c1ccc(O)cc1	0	0	0	0	0	0	-	-
CCCOc1cc(N)ccc1C(=O)OCCN(CC)CC	-	0	-	-	-	-	-	-
CCN(CC)S(=O)(=O)c1ccc(N2CCOCC2)c(NC(=S)NC(=O)c2ccco2)c1	0	0	-	0	0	0	-	-
Cc1ccc(CNc2ccc3c(c2)OCO3)c(C)c1	0	144	0	0	0	0	72	90
O=C(OCCN1C(=O)c2cccc3c(N4CCOCC4)ccc(c23)C1=O)c1cccc(Cl)c1	0	66	0	0	0	0	0	0
COc1cccc2c1NC(C(=O)O)C1CC=CC21 (configuration not stated)	100.7	96.2	0	48.3[fluorescence artefact?]	74.8	0	57.3	90.0
COc1ccc(C(=O)N/N=C/c2cc3ccccc3[nH]c2=S)cc1	0	44	0	0	0	0	0	0
COCCCNc1c2c3c(cccc3[nH]c1=O)C(=O)c1ccccc1-2	0	124.2	0	0	0	0	126.3	136.9
COc1cc(C(=O)O)c([N+](=O)[O-])c(OC)c1OC	0	0	-	0	0	0	-	-
COc1cccc(C(=O)Nc2ccc(Oc3cccc(C(F)(F)F)c3)nc2)c1	0	0	-	0	0	0	-	-
O=C(CN1C(=O)COc2ccc(Cl)cc21)Nc1ccccn1	-	0	-	-	-	-	-	-
Cc1ccc(C(=O)Nc2cccc3ccccc23)cc1	-	0	-	-	-	-	-	-
O=C(Oc1ccc2c(c1)O/C(=C\c1ccncc1)C2=O)c1ccccc1	0	93	0	0	0	0	0	54
Cc1ccc(Oc2c(CO)c(-c3ccccc3)nn2C)cc1	0	48	0	0	0	0	0	0
Cc1ccc2nc(Cl)c(C3CC(c4cccs4)=NN3C(=O)CCC(=O)O)cc2c1 (configuration not stated)	0	0	0	0	0	0	-	-
Cc1cc(C)cc(NC(=O)CCn2cnc3cc(C)c(C)cc32)c1	0	0	0	0	0	0	-	-
